Screening results as filed in PubChem.
A selection: hits, their analogues and other compounds. The true share with any hit is near 3.5%.
TEAD-YAP inh = TEAD-YAP interaction inhibition, primary screen, TEAD-YAP interaction inhibitor project, luminescence, HEK-TIYL cells; TEAD-Gal4/YAP UAS-luciferase luminescence; inhibition, % at 9.12 µM; 640,000 compounds, 1.4% hits; in the data active = inhibition above about 32%;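 note: 0% = median of test compound wells and 100% = reference inhibitor wells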
MITF primary = MITF inhibitors, primary screen, biochemical, AlphaScreen, human | inhibition, % at 2.6 µM | AlphaScreen MITF homodimerization, bead proximity signal | Microphthalmia-associated transcription factor (Homo sapiens), O75030 | 650,000 compounds, 0.91% hits; in the data active = inhibition above about 50%;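 note: 0% = vehicle wells with protein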
FBW7 act = FBW7 E3 ligase activators, primary screen, biochemical, AlphaScreen, human. F-box/WD repeat-containing protein 7 (Homo sapiens), Q969H0. AlphaScreen FBW7–phospho-cyclin E peptide binding, activator screen. normalized activity (activation), % at 26.1 µM. 650,000 compounds, 0.13% hits; in the data active = normalized activity above about 1.9%;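 note: purified mutant Fbw7 with reduced substrate affinity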
Target sequence (Q969H0 whole entry, looked up): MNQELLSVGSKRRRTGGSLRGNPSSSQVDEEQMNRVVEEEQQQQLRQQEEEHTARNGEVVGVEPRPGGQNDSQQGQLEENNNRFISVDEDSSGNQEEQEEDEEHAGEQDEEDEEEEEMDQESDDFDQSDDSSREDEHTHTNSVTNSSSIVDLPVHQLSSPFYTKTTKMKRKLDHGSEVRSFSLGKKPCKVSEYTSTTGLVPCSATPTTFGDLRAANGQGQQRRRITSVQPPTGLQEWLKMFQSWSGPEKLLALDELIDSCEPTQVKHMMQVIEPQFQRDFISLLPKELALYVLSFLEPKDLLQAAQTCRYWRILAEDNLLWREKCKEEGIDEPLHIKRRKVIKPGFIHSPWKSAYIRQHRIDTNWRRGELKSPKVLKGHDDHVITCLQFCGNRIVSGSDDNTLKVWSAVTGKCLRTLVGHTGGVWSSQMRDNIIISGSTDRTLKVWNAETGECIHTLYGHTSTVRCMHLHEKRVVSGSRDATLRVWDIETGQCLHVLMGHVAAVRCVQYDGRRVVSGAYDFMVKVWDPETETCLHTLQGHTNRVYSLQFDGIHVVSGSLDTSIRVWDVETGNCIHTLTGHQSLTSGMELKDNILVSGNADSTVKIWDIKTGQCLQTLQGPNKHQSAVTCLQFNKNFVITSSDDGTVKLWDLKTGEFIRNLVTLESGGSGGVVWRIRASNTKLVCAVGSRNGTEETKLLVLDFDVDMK
GPR151 ag = activators of human GPR151, primary screen, cell-based, PathHunter beta-arrestin, luminescence | 650,000 compounds, 1% hits | activation, % at 11.2 µM | PathHunter beta-arrestin GPR151 cells | G-protein coupled receptor 151 (Homo sapiens), Q8TDV0; in the data active = activation above about 4.9%;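 note: 0% = median of compound wells and 100% = cells with positive control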
Starred values were filed as active, the others as inactive; . = not tested or not shown.

SMILES	TEAD-YAP inh	MITF primary	FBW7 act	GPR151 ag
C=CCn1c(COc2ccc(OC)cc2)nc2ccccc21	-59.1	-4.2	-0.3	-0.7
O=C(CN1CCCC1)Nc1c2c(nc3ccccc13)N(Cc1ccccc1)CC2	7.5	29.7	-0.1	-0.5
CCOc1ccc(Nc2nc(N)c(C(=O)c3cccc(OC)c3)s2)cc1	61.1*	2.5	0.4	-1.2
CC(C)(C)c1ccc(-c2nc(-c3ccccn3)no2)cc1	96.2*	8.9	0.0	-9.0
COc1ccc(O)c(/C=N/Nc2ccccn2)c1	-55.4	73.1*	-0.4	-0.5
COc1ccc(C2=CC(c3cccc(C)c3)n3ncnc3N2)cc1 (centres undefined)	46.0*	1.4	-0.2	0.0
Cc1cc(N(C)C)nc(NCCNC(=O)C(C)(C)Oc2ccc(Cl)cc2)n1	32.2*	8.8	0.5	-1.7
COc1ccc(C2CC(=O)Nc3cc4c(cc32)OCO4)cc1O (centres undefined)	2.0	16.8	0.0	-0.4
COc1ccc(CCNc2nc(NCCN3CCOCC3)nc3c2ncn3-c2ccsc2)cc1	5.0	8.2	-0.1	0.1
COC(=O)c1cccc(NS(=O)(=O)c2ccc(C)cc2)c1	53.4*	5.5	0.1	0.3
CC(C)CC(=O)Nc1ccc(NC(=O)CC(C)C)cc1	1.3	1.7	0.0	0.8
O=C(NC1CC1)c1cncc(-c2ccccc2)c1	3.9	-0.9	0.1	0.8
CN(C)c1ccc(/C=C/CN2CCC(O)CC2)cc1	-8.1	32.2	-0.1	-0.1
O=C(CSc1ncnc2c1nnn2-c1ccc(F)cc1)Nc1ccc2c(c1)OCO2	2.4	8.3	0.0	-0.9
N#Cc1cc(-c2ccnc(Nc3ccc(CN4CCCCC4)cc3)n2)cc(N2CCOCC2)c1	36.3*	0.8	-0.1	0.3
CC(=O)C1=C(c2ccc3c(c2)CCCC3)N(C(C)=O)n2cnnc2S1	37.9*	8.6	0.0	1.6
CCOc1ccc(NC(=O)CC(C(=O)O)N2CCN(C)CC2)cc1 (centres undefined)	-0.3	-14.2	-0.2	-0.2
CN(C1=C(Cl)C(=O)N(c2cccc(Cl)c2)C1=O)c1ccccc1	32.7*	19.2	0.0	0.9
O=C(Nc1cccc2ccccc12)c1ccccc1I	4.2	-0.6	0.0	1.5
O=C(NC1CCN(Cc2ccccc2)CC1)c1ccc(Cn2nnc3ccccc3c2=O)cc1	34.9*	3.9	0.0	-1.5
O=C(Cc1ccsc1)NCCn1nc(-c2cccs2)ccc1=O	6.3	1.0	0.0	4.1
CCNc1nccc(NCCN(C(C)C)C(C)C)n1	10.5	-4.8	0.1	2.3
CCOc1cc(C2C(C(C)=O)=C(O)C(=O)N2c2ccc(C)c(Br)c2)ccc1O (centres undefined)	-13.1	-15.9	0.5	-0.3
O=C(c1cnc(N2CCN(c3ncccn3)CC2)c2ccccc12)N1CCCC1	-8.1	4.1	0.1	-1.0
O=C(NCCN1CCOCC1)c1cccc(-c2ccc(N3CCOCC3)nc2)n1	-1.3	-7.2	-0.1	2.4
SMILES	TEAD-YAP inh	MITF primary	FBW7 act	GPR151 ag
CC12C=CC(C)(O1)C1C(=O)N(c3ccccc3)C(=O)C12 (centres undefined)	-0.5	-7.3	-0.2	1.4
CCOc1ccc(C(=O)c2[nH]c(=O)c3ccccc3c2O)cc1	5.8	16.1	0.1	-0.3
CC1=CC(C)(C)N2C(=O)C(=O)c3cc(O)cc1c32	54.2*	33.8	-0.1	-1.0
CC(=O)N1CCC(N(C(=O)CCC(=O)O)C2CC2)CC1	-4.8	14.4	4.6*	0.2
CC[n+]1c(/C=C/c2ccc(OC)c(OC)c2)ccc2ccccc21	58.8*	15.0	1.5	1.3
CCNC(=O)/C(C#N)=C/c1c(Oc2cccc(C)c2C)nc2c(C)cccn2c1=O	35.3*	2.8	0.0	-0.2
CCN(CC)CCCCCCNc1cc(OC)cc2c(C)ccnc12	.	.	.	-2.1
O=C(O)CCc1nc(-c2ccc(Cl)cc2Cl)no1	-3.8	1.2	-0.1	1.0
C=CCNc1nc(N)c(C(N)=NC#N)s1	74.1*	-0.7	0.0	1.8
CC(=O)Nc1ccc(S(=O)(=O)N(CC(=O)O)CC(=O)O)cc1	1.6	1.1	0.1	1.9
COc1cc(C2C(C#N)=C(N)N(c3ccc(Br)cc3)C3=C2C(=O)CC(C)(C)C3)cc(OC)c1OC (centres undefined)	41.1*	3.1	0.2	1.0
CCOC(=O)c1cc(NC(=O)NCC2CCCO2)c(C)nc1C (centres undefined)	-0.7	-7.2	-0.1	1.6
